Experimental data: PubChem BioAssay (NCI)
Compounds without any hit were thinned out: in the full panel of roughly 79,000, 15% have a hit. Unmarked numbers belong to inactive results. The source made the active and inactive calls. Rule as the data show it: active = growth inhibition above about 70%; inactive = the rest.

Experiments:
[1] = NCI Yeast Anticancer Drug Screen. Data for the rad50 strain (AID 155);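 also: 0% = growth of vehicle-only cultures of the same strain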; details: S. cerevisiae rad50 strain growth inhibition; at 50.0 µM; active compounds read high
Procedure, shortened: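 Growth of the mutant yeast was measured after compound exposure and referenced to vehicle-treated cultures.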

[2] = NCI Yeast Anticancer Drug Screen. Data for the mec2-1 strain (AID 157); details: S. cerevisiae mec2-1 strain, at 50.0 µM, active compounds read high
Procedure, shortened: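 Test agents were screened against the mec2-1 yeast strain, with defined DNA repair or cell cycle alteration. Growth was scored as inhibition against vehicle-only controls.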

[3] = NCI Yeast Anticancer Drug Screen. Data for the sgs1 mgt1 strain (AID 161);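 also: 0% = growth of cultures given vehicle only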; details: S. cerevisiae sgs1 mgt1 strain, at 50.0 µM, active compounds read high
Procedure, shortened: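 Mutant yeast exposed to compound; growth scored against vehicle-only wells.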

[4] = NCI Yeast Anticancer Drug Screen. Data for the cln2 rad14 strain (AID 165);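 also: 0% = growth equal to vehicle treated cultures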; details: S. cerevisiae cln2 rad14 strain, at 50.0 µM, active compounds read high
Procedure, shortened: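 Growth of compound-exposed yeast (cln2 rad14 genotype) measured and expressed as inhibition relative to vehicle.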

[5] = NCI Yeast Anticancer Drug Screen. Data for the bub3 strain (AID 167); details: S. cerevisiae bub3 mutant strain, at 50.0 µM, active compounds read high
Procedure, shortened: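 Whole-cell yeast assay. The mutant strain was incubated with compounds, and growth inhibition was determined by comparison with vehicle-treated cells.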

[6] = NCI Yeast Anticancer Drug Screen. Data for the mlh1 rad18 strain (AID 175); details: S. cerevisiae mlh1 rad18 strain growth inhibition; at 50.0 µM; active compounds read high
Procedure, shortened: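 In this whole-cell yeast screen, a strain with altered DNA damage repair is challenged with compound, and its growth is measured against matched vehicle-treated controls.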

SMILES	growth inhibition [1]	growth inhibition [2]	growth inhibition [3]	growth inhibition [4]	growth inhibition [5]	growth inhibition [6]
CCc1nnc2sc3c(Cl)c4nn5c(CC)nnc5sc4c(Cl)c3nn12	37.2%	-6.2%	16.8%	24.2%	-0.3%	12.5%
COc1cc(C)c([N+](=O)[O-])cc1[N+](=O)[O-]	4.15%	8.2%	9.65%	-2.35%	-10.1%	1%
CCCCCNC(=O)Nc1cccc(Cl)c1C	-1.4%	6.75%	3.55%	11.4%	16.6%	-20.6%
CC(=O)C1(SCCO)CCC2C3CCC4=CC(=O)CCC4(C)C3CCC21C (stereo unspecified)	91.8% (active)	69.8%	97% (active)	-3.35%	41.1%	77.2% (active)
Cc1ccc(SCc2cn(C3OC(CO)C(O)C3O)c(=O)[nH]c2=O)cc1 (stereo unspecified)	25.3%	20.4%	12.9%	22.6%	-1.4%	12.2%
CC(NC(=O)N(C)C)NC(=O)N(C)C	-17.9%	-22.3%	-5.15%	-5.85%	-0.9%	-4.95%
O=c1[nH]cnc2c1CN(c1ccc(Cl)cc1)C2	-14.5%	3.45%	-11.3%	-29.6%	-19.2%	-1.9%
COc1cc(O)c2c(c1)C(=O)C1=C(C2=O)C(O)C[C@@](C)(O)C1 (stereo partly specified)	89.2% (active)	90.2% (active)	92% (active)	75.5% (active)	91.2% (active)	90% (active)
O=C(NCc1ccccc1)c1cc(Cl)ccc1O	-20.3%	-7.1%	-7.65%	-37.4%	0.95%	5.35%
O=C(O)CN1C(=O)c2ccc([N+](=O)[O-])cc2C1=O	-3.65%	-0.2%	2.3%	-8.2%	-16.5%	4.25%
Cc1nc(N)nc(C)c1N=Nc1cc(Cl)cc(Cl)c1	-27.1%	4.15%	-2.2%	-32.9%	10.2%	-7.85%
O=C(CNC(=O)c1ccccc1)Nc1ccc([N+](=O)[O-])cc1	15.2%	-0.65%	-1.5%	26.8%	22.6%	5.7%
NC(=O)c1[nH]c(N=Nc2ccc(S(N)(=O)=O)cc2)nc1N	28.6%	13.6%	15%	-5.1%	-15.7%	17.9%
C=CCOc1cc(NC(=S)c2ccoc2C)ccc1OC	-17.4%	-3.15%	-10%	-2.7%	-3.35%	-52.9%
CC1C[C@]2(C)C(=O)N(c3ccccc3)C(=N)[C@@H]2N(C)c2ccccc21 (stereo partly specified)	-14.2%	6.7%	-3.55%	-4.15%	25.9%	-15.8%
Cc1cc(Cc2cccc3ccccc23)nc2c1ccc1ccccc12	0.85%	-11.2%	12.2%	11%	-13.9%	17.6%
NCCCC(NC(=O)CCCCCCCCN=C(N)N)C(O)CCCCCCCCN=C(N)N (stereo unspecified)	20.9%	14.8%	4.55%	-6.8%	22.3%	0.75%
COC(=O)c1c2c(cc3c1CC1(C3)Cc3ccc4c(c3C1=O)CCC4)CCC2 (stereo unspecified)	12.5%	14.4%	-7.35%	-13.8%	-21.1%	-86%
Cc1cccc(CC(CC(=O)O)C(=O)O)c1 (stereo unspecified)	4.85%	9.45%	-1.85%	11.6%	-2.45%	1.4%
Cc1ccc(S(=O)(=O)N2CCCN(S(=O)(=O)c3ccc(C)cc3)COC2)cc1	4.1%	11.6%	-8.4%	3.1%	-10.4%	-1.25%
CCCCNCC(=O)Nc1ccc(C(=O)OC(C)C)cc1	-1.9%	-18.1%	-5.95%	-35.3%	10.8%	-1.75%

SMILES	growth inhibition [1]	growth inhibition [2]	growth inhibition [3]	growth inhibition [4]	growth inhibition [5]	growth inhibition [6]
COC(=O)c1cc(-c2ccccc2)c2c(=O)n(-c3ccccc3)[nH]c2n1	13.7%	7.35%	20.5%	-10.3%	-4.55%	4.85%
O=C1OC2C(I)C3C(C4CCCCC4)C1C23 (stereo unspecified)	8.3%	-3.85%	31.8%	17%	65.8%	7.7%
CNc1ccc(C(=O)O)cc1C(F)(F)F	-0.35%	-1.45%	-6%	0.65%	-32.6%	8.85%
CSc1ccc2c(c1)Cc1cc(NC(C)=O)ccc1-2	8.8%	-9.05%	-4.25%	-12.3%	-11.8%	1.05%
COc1ccc(/C=C/c2ccc3ccccc3[n+]2C)cc1OC	32%	4.55%	32.6%	21.3%	0.7%	15.9%
N=C(N)n1ncc2c1CCCC2=O	-17.4%	19.9%	-6.1%	-20.2%	6.1%	1.75%
CCCCCCCCCCCCCCCCS(=O)(=O)N/N=C/c1ccc(N(C)C)cc1	26.1%	13.3%	17.1%	12.3%	1.95%	13.7%
Cn1c(=O)c2c(nc(NCCO)n2Cc2ccccc2)n(C)c1=O	20.1%	9.95%	7.2%	18.3%	8.45%	31.2%
C[C@@H](O)CO	17.8%	-16%	1.7%	3.75%	-3.55%	13.2%
CC(=O)Nc1ccc(C(=O)CC(c2ccccc2)N2CCOCC2)cc1 (stereo unspecified)	4.3%	14.1%	11.9%	-19%	26.1%	2.8%
O=C(c1cccc(F)c1)c1ccccc1Cc1ccccc1	-4.45%	4.2%	-8.05%	19.4%	-3.1%	-11.4%
CSCCCNC(=O)c1csc(-c2csc(CCNC(=O)[C@@H](NSc3ccccc3[N+](=O)[O-])[C@@H](C)O)n2)n1	0.15%	6.05%	1.3%	-22.1%	0.95%	18.9%
CN1CCC(O)(C#N)CC1	-5.55%	2%	-13.6%	-42.6%	10.1%	-2.85%
COc1ccc2nc(C3CCCCC3C(=O)O)cc(C)c2c1 (stereo unspecified)	-9.2%	-5.35%	-5.8%	-27.1%	-4.3%	-1.45%
Cc1ccc(S(=O)(=O)NN=C2C(C)(C)C(=O)C2(C)C)cc1	-1.5%	-1.1%	-32.9%	32.1%	-2.25%	-6.45%
Cc1cc(Br)ccc1N=Cc1ccc(C=Nc2ccc(Br)cc2C)cc1	-6.75%	-17.6%	-11.8%	-2.5%	-3.65%	-0.2%
COc1c(C)c(OCC=C(C)C)cc(CO)c1CO	11.8%	-3.2%	-13.9%	-8.15%	-0.95%	-84.5%
CN(C)Cc1ccccc1C=C(c1ccccc1)c1ccccc1	3.05%	0.65%	-6.2%	-37.9%	0.55%	-9.8%
Nc1c(Cl)ncnc1NCCN1CCOCC1	-3.85%	1.9%	1.55%	-22.1%	-17.5%	-18.4%
NC(N)=NS(=O)(=O)c1ccc(N2C(=O)CC3(CCCC3)C2=O)cc1	10.8%	-2.25%	-16.8%	17.6%	13.4%	6.75%
